Reference: PubChem BioAssay (NCI)
“And” between values parts separate entries of the source, which are not always exact repeats. Equal entries are not always repeated. This is part of a sample that, as a whole, favours compounds with a hit. Of some 83,000 tested, about 20% had one in any assay.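 Single-dose data. Exposure time 48 hours. Values below 10 considered active.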 Unmarked numbers belong to inactive results. The source made the active and inactive calls.

tested on: MDA-MB-468 breast; assay: NCI-60 one-dose screen, 48 h (100 = growth as untreated, 0 = no growth, -100 = all killed); details: 10 µM unless noted

SMILES | growth
S=C(N/N=C/c1ccccn1)Nc1ccccn1 | -1.71% (active)
CCN1CCN(c2nc(NNC(=O)c3ccccc3)nc(N3CCN(C(c4ccccc4)c4ccccc4)CC3)n2)CC1 | 7.71% (active)
C[N+](C)(C)C(=O)c1ccccc1 | 101%
COCCOC(=O)NC(=O)Nc1ccc(C(=O)c2ccc(Cl)cc2)cc1 | -8.24% (active)
CC(=O)Nc1nc2c(c(N)c1C#N)C(c1cccc(Cl)c1)C1=C(CCCC1=O)N2c1sc2c(c1C#N)CCCC2 (stereo not given) | 47.7%
COc1ccc(/C=C(\C#N)n2nnc3cc(F)c(F)cc32)cc1 | 8.69% (active)
CCCCCOC(=O)c1ccc(NC(=O)CNCC(C)C)cc1 | 102%
COc1ccc(/C=C(\C#N)c2cc(OC)c3c(c2)OCO3)cc1 | -4.06% (active)
C=C(C)C(C(=O)OCC)(C(=O)OCC)C(C)C | 109%
CSc1nc2c(c(=O)[nH]1)C(c1ccc(C)cc1)C=C(C(=O)O)N2 (stereo not given) | 114%
COc1cc2c(cc1OC)C(=O)C(Br)CC2 (stereo not given) | 24.7%
COc1ccc(-c2nc(N3CCN(C(=O)C4CCCCC4)CC3)c3c4c(sc3n2)CCCC4)cc1 | -17.4% (active)
Nc1c(C(=O)Nc2ccccc2C(F)(F)F)sc2nc3c(cc12)CCC3 | 104%
COc1cc(C2=Nc3c(N)nc(N)nc3NC(c3cccc(Nc4ccnc5cc(C(F)(F)F)ccc45)c3)C2)cc(OC)c1OC (stereo not given) | 68.1%
Cc1cc(=O)[nH]c(O)c1C#N | 97.5% and 95.9% and 111%
CN1CCN(C(=S)S)CC1 | 119%
COc1ccc(Cn2cc3c(c2-c2ccccc2)CCc2cnoc2-3)cc1 | 55.2%
CCCOC(=O)Nc1nc2ccc(SCC(C)C)cc2s1 | -9.94% (active)
O=C1Nc2ccc(Cl)cc2/C1=C/c1ccc(OCc2ccc(F)cc2)cc1 | 97.3%
O=C(O)c1ccc2c(c1)nc(Nc1cccc(Cl)c1)c1ccncc12 | -36.1% (active)

SMILES | growth
Cn1c2ccccc2c2c3c(c4c5ccccc5[nH]c4c21)C(=O)N(N)C3=O | -37.5% (active)
COc1ccc(Nc2ncnc3c2c(SC)nn3-c2ccccc2)cc1 | 69.2%
CC1CCCC(=O)O1 (stereo not given) | 97.4% and 97.3%
COc1ccc(C(=O)/C=C/c2ccccn2)c(O)c1 | 57.1%
CCN1CCCC(N2c3ccccc3Sc3ccccc32)C1 (stereo not given) | 116%
COc1cccc(-c2nc3sccn3c2-c2ccnc(NCCCNS(=O)(=O)c3ccc(F)cc3)n2)c1 | 47.9%
O=c1oc2ccc(I)cc2c(=O)n1-c1ccc(Br)cc1F | -2.16% (active)
COc1ccc(C(=O)c2cc3c(N)c(C(=O)Nc4ccccc4)sc3nc2C)cc1 | 3.89% (active)
Cc1cc(N(CCCNc2ccnc3cc(Cl)ccc23)Cc2ccc3c(c2)OCO3)nc(N2CCOCC2)n1 | -14.4% (active)
c1ccc2cc(C[n+]3ccn(CCCCCCCCCCCCn4cc[n+](Cc5ccc6ccccc6c5)c4)c3)ccc2c1 | -81.7% (active)
c1ccc2c(c1)oc1c3cccnc3ccc21 | -62% (active)
COc1nc(N)nc2c1ncn2C1OC(CO)CC1O (stereo not given) | 98.5%
O=C(CSc1nc2ccccc2c(=O)n1-c1ccccc1)Nc1ccc(S(=O)(=O)Nc2nccs2)cc1 | 56.4%
COc1ccc(C(=O)/C=C/c2cccc(Nc3ccnc4cc(Cl)ccc34)c2)cc1 | -2.59% (active)
CC1(C)N=C(N)N=C(N)N1c1ccc(CCc2ccccc2)c(Cl)c1 | -28.3% (active)
CC(=O)NNC(=O)c1sc(NC(C)=O)nc1C | 104%
COc1ccc(/C=C(\c2cc(OC)c(OC)c(OC)c2)c2nnc(-c3cccs3)o2)cc1 | 77.7%
Cc1nc2ncnc(Cl)c2[nH]1 | 105%
S=c1nc2oc(-c3ccccc3)c(-c3ccccc3)c2c(/N=C\c2ccco2)[nH]1 | 91.6%
Cc1ccc(NC(=O)c2ccc(CN3CCN(C)CC3)cc2)cc1Nc1nc(-c2cccnc2)cs1 | 25.5%
